Compound activity (PubChem)
STK33 kin inh: blocks human STK33 kinase activity | Q9BYT3 | ADP-Glo luminescence, MBP substrate | inhibition, % at 12.5 µM | 27,000 tested, 0.44% active; in the data active = inhibition above about 20%; inconclusive = no clear call, values can overlap the other calls
Target sequence (Q9BYT3 whole entry, looked up): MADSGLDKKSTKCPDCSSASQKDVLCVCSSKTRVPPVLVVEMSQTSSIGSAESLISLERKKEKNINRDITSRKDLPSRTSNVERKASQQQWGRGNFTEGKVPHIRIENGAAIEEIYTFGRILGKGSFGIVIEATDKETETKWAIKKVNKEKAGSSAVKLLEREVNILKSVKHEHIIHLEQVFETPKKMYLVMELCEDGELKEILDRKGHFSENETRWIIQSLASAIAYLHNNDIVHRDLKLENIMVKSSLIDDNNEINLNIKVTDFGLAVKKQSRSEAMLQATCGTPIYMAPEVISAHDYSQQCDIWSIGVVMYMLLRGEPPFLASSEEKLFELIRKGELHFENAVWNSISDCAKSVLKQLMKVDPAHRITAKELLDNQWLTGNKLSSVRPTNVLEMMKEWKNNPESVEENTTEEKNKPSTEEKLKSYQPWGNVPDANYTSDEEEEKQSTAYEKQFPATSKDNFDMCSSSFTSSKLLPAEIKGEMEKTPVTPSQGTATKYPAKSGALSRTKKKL
PD-1 reverse act: activators reversing PD-1 mediated T-cell inhibition. primary human CD4 T cells, PD-L1 beads, CellTiter-Glo 96 h. activation, % (concentration not given with the values). 29,000 tested, under 10 active; call rule not given here;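 also: 0% = median vehicle wells and 100% = positive control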
NOMO-1 viab: STK33 inhibitor candidate reducing NOMO-1 cell viability; NOMO-1 AML viability, CellTiter-Glo luminescence, 72 h; inhibition, % (no concentration beside the values); 37,000 tested, 7.5% active; in the data active = inhibition above about 80%; inconclusive = no clear call, values can overlap the other calls
* = called active by the depositor. This excerpt belongs to a sample that is enriched for hits.

COc1cc(Cl)c(C)cc1NC(=O)C(CC(C)C)N1C(=O)c2ccccc2C1=O (stereo not given) was read as STK33 kin inh -0.1, PD-1 reverse act -0.1 and NOMO-1 viab 14.7.
O=C1NC(=S)N(S(=O)(=O)c2cccc3cccnc23)C1Cc1ccccc1 (stereo not given) was read as STK33 kin inh 1.3, PD-1 reverse act -1.5 and NOMO-1 viab -5.9.
C[C@H]1CN([C@@H](C)CO)C(=O)c2cccc(NC(=O)c3cnccn3)c2O[C@H]1CN(C)Cc1ccc(C(=O)O)cc1 was read as PD-1 reverse act 1.9 and NOMO-1 viab 7.7.
C[C@H]1CN([C@@H](C)CO)C(=O)Cc2cc(N(C)C)ccc2O[C@@H]1CN(C)Cc1ccc(C(=O)Nc2ccccc2N)cc1 was read as PD-1 reverse act -0.4 and NOMO-1 viab 139.5*.
Cc1ncc([N+](=O)[O-])n1Cc1n[nH]c(=S)n1C was read as STK33 kin inh 4.7, PD-1 reverse act 1.5 and NOMO-1 viab -9.1.
`CCN1C(=O)/C(=C/C=C2\Sc3ccc(Cl)cc3N2C)SC1=S` gave STK33 kin inh -0.8, PD-1 reverse act 0.2 and NOMO-1 viab 5.7.
O=C(CSc1nc(-c2ccc(F)cc2)cs1)Nc1ccc(N2CCOCC2)c(Cl)c1 was read as STK33 kin inh 1.3, PD-1 reverse act -0.3 and NOMO-1 viab 4.1.
C[C@@H]1CN([C@H](C)CO)C(=O)c2cccc(N(C)C)c2O[C@H]1CN(C)Cc1ccc(Cl)c(Cl)c1 was read as NOMO-1 viab 88.0*.
For COc1ccc(/C=C2/C(=O)C(C)(C(C)C)CCC2C)cc1 (stereo not given) the results were PD-1 reverse act 0.8 and NOMO-1 viab 93.8*.
`C=C1CCC2C(C(=O)O)=COC(O[C@@H]3O[C@H](CO)[C@@H](O)[C@H](O)[C@H]3O)C12` (stereo not given in full) gave STK33 kin inh 0.8, PD-1 reverse act 0.8 and NOMO-1 viab 3.5.
For COc1ccc(CN(C)C[C@H]2Oc3ccc(NC(=O)Nc4ccccc4)cc3C(=O)N([C@H](C)CO)C[C@H]2C)cc1 the results were NOMO-1 viab 36.9.
`COc1ccc(CN(C)C[C@@H]2Oc3ccc(NS(=O)(=O)c4ccc(OC)cc4)cc3C(=O)N([C@H](C)CO)C[C@@H]2C)cc1` gave PD-1 reverse act 1.5 and NOMO-1 viab 8.0.
For Cc1ccc(C(O)(CO)CO)c(O)c1 the results were STK33 kin inh -2.2.
C[C@H](CO)N1C[C@H](C)[C@H](CN(C)C(=O)Nc2ccc(C(F)(F)F)cc2)Oc2c(NC(=O)NC3CCCCC3)cccc2C1=O was read as PD-1 reverse act -4.0 and NOMO-1 viab 105.7*.
C[C@@H]1CN([C@H](C)CO)C(=O)c2cccc(NC(=O)NC3CCCCC3)c2O[C@@H]1CN(C)Cc1ccc(-c2ccccc2)cc1 was read as PD-1 reverse act 0.5 and NOMO-1 viab 37.3.
`Cc1onc(-c2ccccc2Cl)c1C1=NCCO1` gave PD-1 reverse act 0.1 and NOMO-1 viab 3.7.
For CS/C(N)=N/C(N)=Nc1ccc(Cl)cc1 the results were PD-1 reverse act 0.1 and NOMO-1 viab 34.2.
Screening O=S(=O)(c1ccccc1)c1nc(-c2ccccc2)oc1NCC1CCCO1 (stereo not given) returned STK33 kin inh 6.8, PD-1 reverse act 0.3 and NOMO-1 viab -3.8.
N#CC(C(=O)c1cccs1)=C1SCCCS1 was read as PD-1 reverse act 0.0 and NOMO-1 viab 39.0.
`CC(C)NC(=O)Nc1cccc2c1O[C@H](CN(C)C(=O)Nc1ccc(C(F)(F)F)cc1)[C@H](C)CN([C@@H](C)CO)C2=O` gave PD-1 reverse act -0.6 and NOMO-1 viab 34.0.
C[C@@H]1CN([C@H](C)CO)C(=O)c2cc(NC(=O)NC3CCCCC3)ccc2O[C@@H]1CN(C)Cc1ccc(C(=O)Nc2ccccc2N)cc1 was read as PD-1 reverse act -2.2 and NOMO-1 viab 99.0*.
For CC(C)NC(=O)Nc1ccc2c(c1)CC(=O)N([C@H](C)CO)C[C@@H](C)[C@@H](CN(C)Cc1ccc(-c3ccccc3)cc1)O2 the results were STK33 kin inh -4.0, PD-1 reverse act -2.6 and NOMO-1 viab 82.1*.
`C[C@@H]1CN([C@@H](C)CO)C(=O)c2cc(NC(=O)Nc3ccc(C(F)(F)F)cc3)ccc2O[C@@H]1CN(C)C(=O)NC1CCCCC1` gave STK33 kin inh 0.7, PD-1 reverse act -4.3 and NOMO-1 viab 107.4*.
C[C@@H]1CCCCO[C@@H](CN(C)Cc2ccc(Cl)c(Cl)c2)[C@@H](C)CN([C@H](C)CO)C(=O)c2cc(NC(=O)NC3CCCCC3)ccc2O1 was read as STK33 kin inh 4.3, PD-1 reverse act -0.7 and NOMO-1 viab 112.1*.
For CCOC(=O)c1cnc2c(OC)cccc2c1NC1CCCCC1 the results were PD-1 reverse act -5.9 and NOMO-1 viab 118.1*.
`COc1cc(NC(=O)COc2ccc(Br)cc2)ccc1NC(=O)c1ccco1` gave STK33 kin inh 5.7, PD-1 reverse act 1.3 and NOMO-1 viab 3.1.
For O=C(NCCCN1CCOCC1)C1CC(c2cccc(Br)c2)=NO1 (stereo not given) the results were STK33 kin inh 2.0 and NOMO-1 viab 27.8.
Screening CC(C)NC(=O)Nc1ccc2c(c1)C(=O)N([C@@H](C)CO)C[C@@H](C)[C@@H](CN(C)Cc1ccc3c(c1)OCO3)O2 returned STK33 kin inh -0.1, PD-1 reverse act 1.2 and NOMO-1 viab -2.6.
O=C(CSc1nc(-c2ccccc2)cc(C(F)(F)F)n1)Nc1ccccc1Cl was read as STK33 kin inh -1.3, PD-1 reverse act -1.7 and NOMO-1 viab 15.3.
`COc1ccc(Oc2ccc(NC(=O)C(C)N3C(=O)C4C5C=CC(C6CC56)C4C3=O)cc2)cc1` (stereo not given) gave STK33 kin inh -0.3 and NOMO-1 viab 17.7.
COC(=O)Cn1c(=O)n(Cc2ccco2)c(=O)c2c3c(sc21)CCCC3 was read as STK33 kin inh 5.0 and NOMO-1 viab 6.3.
Screening C[C@@H]1CN([C@H](C)CO)C(=O)c2cc(NC(=O)Nc3ccc(C(F)(F)F)cc3)ccc2O[C@H]1CN(C)S(=O)(=O)c1ccccc1 returned STK33 kin inh -1.2, PD-1 reverse act 3.3 and NOMO-1 viab 52.5.
Screening OCC1OC(Oc2cc(O)cc(/C=C/c3ccccc3)c2)C(O)C(O)C1O (stereo not given) returned STK33 kin inh -1.7.
Cc1ccc(S(=O)(=O)Nc2ccc3c(c2)CC(=O)N([C@H](C)CO)C[C@H](C)[C@H](CN(C)Cc2ccc(C(F)(F)F)cc2)O3)cc1 was read as STK33 kin inh 2.6, PD-1 reverse act -0.2 and NOMO-1 viab 104.3*.
Cc1nn(Cc2cccc(C(=O)NC(=O)Nc3ccc(Cl)cc3)c2)c(C)c1Br was read as PD-1 reverse act 2.5 and NOMO-1 viab 106.9*.
For Cc1ccc(OCC(=O)Nc2sc(C)c(C)c2C(N)=O)cc1 the results were STK33 kin inh -5.0 and NOMO-1 viab 29.5.
O=C1Oc2cc(O)cc(O)c2[C@@H](c2ccc(O)cc2)[C@H]1[C@H]1C(=O)Oc2cc(O)cc(O)c2[C@H]1c1ccc(O)cc1 was read as STK33 kin inh 28.3*, PD-1 reverse act -1.5 and NOMO-1 viab 19.5.
